Laboratory results taken from PubChem BioAssay (Tox21).
Records with an inconclusive call do not appear. The source made the active and inactive calls. Unless noted, calls follow the shape of the dose curve; as a rule, active = well fitted curve in the direction sought with a large enough effect in the repeat runs; inconclusive = weak or mixed curves; inactive = no such curve, though single readings can be large; an effect the other way counts as inactive or inconclusive.

Experiments:
[1] = qHTS assay to identify small molecule antagonists of the vitamin D receptor (VDR) signaling pathway - cell viability counter screen (AID 743225); also: nearly all actives have a fitted effect of over 50% in size; also: potency is read from the fitted curve at half-maximal effect; as to viability change, negative = cytotoxic: % is scaled to controls: 0 for no effect and ±100 for the full control effect
How it was run: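 VDR-bla HEK 293T cells, 4 h pre-incubation at 37C, then compound plus 1-alpha,25-dihydroxyvitamin D3 (3 nM final) for 16 h. After the beta-lactamase FRET read, CellTiter-Glo was added to the same wells; luminescence after 30 min at room temperature.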

[2] = qHTS assay to identify small molecule agonists of the endoplasmic reticulum stress response signaling pathway - cell viability counter screen (AID 1159517; calls by dose curve; also: nearly all actives have a fitted effect of over 50% in size; also: potency is read from the fitted curve at half-maximal effect;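 as to activity change, negative = cytotoxicity: HeLa cells carrying an ER stress response element beta-lactamase reporter; series mostly up to about 61 µM; % is scaled to controls: 0 for no effect and ±100 for the full control effect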)
How it was run: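 Counter-screen wells were identical to the reporter wells. Cells were plated at 1,500 per well and dosed for 5 hr, then read for luminescence 30 min after CellTiter-Glo addition.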

[3] = qHTS assay to identify small molecule antagonists of the retinoid-related orphan receptor gamma (ROR-gamma) signaling pathway - cell viability counter screen (AID 1159520); also: nearly all actives have a fitted effect of over 50% in size; also: potency is read from the fitted curve at half-maximal effect; as to activity, negative = cytotoxicity: % is scaled to controls: 0 for no effect and ±100 for the full control effect
How it was run: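 Tet-on ROR gamma CHO cells were given compounds for 2 hr, then doxycycline hyclate at 1 uM final, and incubated 16 hr at 37 C. Viability was measured as ATP content by CellTiter-Glo luminescence.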

[4] = qHTS assay to identify small molecule agonists of the AP-1 signaling pathway - cell viability counter screen (AID 1159525; calls by dose curve; also: nearly all actives have a fitted effect of over 55% in size)
How it was run: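 AP-1-bla ME-180 cells in Opti-MEM with 0.5% dialyzed FBS, compound exposure 5 h at 37 C in 15-point titration. Viability read in the same wells as ATP content by CellTiter-Glo luminescence, normalised to tetra-n-octylammonium bromide and DMSO controls.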

[5] = qHTS assay to identify small molecule agonists of the RXR signaling pathway - cell viability counter screen (AID 1159529); also: nearly all actives have a fitted effect of over 50% in size; also: potency is read from the fitted curve at half-maximal effect
How it was run: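 RXR-alpha-UAS-bla HEK 293T cells in medium with 2% charcoal-stripped FBS were preincubated 5 hr, then exposed to compounds for 16 hr at 37 C. Viability was read as CellTiter-Glo luminescence after 30 min at room temperature.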

[6] = qHTS assay to identify small molecule agonists of the AP-1 signaling pathway (AID 1159526; calls by dose curve; also: % is scaled to controls: 0 for no effect and ±100 for the full control effect)
[7] = qHTS assay to identify small molecule agonists of the vitamin D receptor (VDR) signaling pathway - cell viability counter screen (AID 743224); also: nearly all actives have a fitted effect of over 50% in size; also: potency is read from the fitted curve at half-maximal effect
How it was run: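 Plated VDR-bla cells (4 h, 37C) received compound, incubated 16 h, then LiveBLAzer substrate 2 h RT; CellTiter-Glo added afterwards, luminescence read at 30 min.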

[8] = target: Nuclear receptor ROR-gamma (Homo sapiens) (UniProt P51449); assay: qHTS assay to identify small molecule antagonists of the retinoid-related orphan receptor gamma (ROR-gamma) signaling pathway (AID 1159521; also: nearly all actives have a fitted effect of over 50% in size; also: potency is read from the fitted curve at half-maximal effect)
How it was run: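 Tet-on RORγ CHO cells carrying a ROR response element–luciferase reporter were pretreated with compounds for 2 h, then induced with 1 uM (final) doxycycline hyclate for 16 h at 37 C. Antagonism was read as decreased ONE-Glo luminescence.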

[9] = target: Retinoic acid receptor RXR-alpha (Homo sapiens) (UniProt P19793); assay: qHTS assay to identify small molecule agonists of the RXR signaling pathway (AID 1159527; calls by dose curve; also: % is scaled to controls: 0 for no effect and ±100 for the full control effect; nearly all actives have a fitted effect of over 35% in size)
How it was run: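 GeneBLAzer RXR-alpha-UAS-bla HEK 293T cells in medium with 2% charcoal-stripped FBS, pre-incubated 5 hr at 37 C, then exposed to compounds 16 hr. Beta-lactamase reporter read by FRET substrate, 2 hr room temperature, 460/530 nm emission.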

Chain of Retinoic acid receptor RXR-alpha (Homo sapiens) (P19793 whole entry, looked up): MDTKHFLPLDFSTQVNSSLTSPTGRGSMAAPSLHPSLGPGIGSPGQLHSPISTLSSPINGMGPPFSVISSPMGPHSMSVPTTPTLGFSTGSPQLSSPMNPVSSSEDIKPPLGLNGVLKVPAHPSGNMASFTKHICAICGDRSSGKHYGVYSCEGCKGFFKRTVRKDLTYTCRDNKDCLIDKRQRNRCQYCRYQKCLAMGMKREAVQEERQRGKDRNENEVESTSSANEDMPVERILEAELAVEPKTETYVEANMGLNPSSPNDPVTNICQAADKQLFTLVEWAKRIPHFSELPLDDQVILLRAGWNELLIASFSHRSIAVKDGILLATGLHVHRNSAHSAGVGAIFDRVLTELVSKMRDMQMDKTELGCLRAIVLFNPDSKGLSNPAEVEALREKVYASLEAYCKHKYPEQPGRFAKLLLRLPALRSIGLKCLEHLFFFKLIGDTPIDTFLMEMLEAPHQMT

O=C(O)CCn1c2c(c3ccccc31)C[C@H](NS(=O)(=O)c1ccc(F)cc1)CC2
inactive: Potency [1] | Potency [2] | Potency [3] | Potency [4] | Potency [5]

CN1[C@@H]2CC[C@@H]1CC(OC(=O)C(CO)c1ccccc1)C2 (some centres undefined)
inactive: Potency [2] | Potency [3] | Potency [4] | Potency [6]

CN(C)c1ccc(N=NS(=O)(=O)O)cc1
active: Potency [8] 4.33 µM
inactive: Potency [7] | Potency [2] | Potency [6]

COc1ccc(-n2nc(CCC(=O)N(C)O)cc2-c2ccc(Cl)cc2)cc1
inactive: Potency [1] | Potency [2] | Potency [3] | Potency [4]

CC1=C(/C=C/C(C)=C/C=C/C(C)=C\C=O)C(C)(C)CCC1
active: Potency [7] 41.3 µM | Potency [2] 41.3 µM | Potency [3] 57.9 µM | Potency [5] 52 µM

C1CC(COCC2CO2)CCC1COCC1CO1 (centres undefined)
inactive: Potency [7] | Potency [2] | Potency [3] | Potency [4] | Potency [5]

Cc1oc(-c2ccccc2)nc1CCOc1ccc(C[C@H](Nc2ccccc2C(=O)c2ccccc2)C(=O)O)cc1
active: Potency [7] 21.9 µM | Potency [1] 19.5 µM | Potency [2] 54.9 µM | Potency [3] 61.1 µM

CCCCCCCCCCOCC(O)CN (centres undefined)
active: Potency [2] 21.3 µM | Potency [8] 26.6 µM
inactive: Potency [6]

C=CCCCCCCC=C
inactive: Potency [3] | Potency [4] | Potency [6]
active: Potency [7] 49.1 µM | Potency [2] 55.1 µM

COc1ccc2sc(C(=O)Nc3nnn[nH]3)c(OC(C)C)c2c1
inactive: Potency [7] | Potency [1] | Potency [4]
active: Potency [2] 19.4 µM | Potency [8] 12.1 µM

CCCCCCCCCCCCN(CCO)CCO
active: Potency [7] 30.8 µM

CCN(CC)c1ccc(N)cc1
active: Potency [7] 20 µM

CC[N+](CC)(CC)Cc1ccccc1
inactive: Potency [3] | Potency [8] | Potency [4] | Potency [6] | Potency [9] | Potency [5]

CCCC(=O)OCC(COC(=O)CCC)OC(=O)CCC
inactive: Potency [3] | Potency [8] | Potency [4] | Potency [6] | Potency [9] | Potency [5]

C=C(C)CCCC
inactive: Potency [3] | Potency [8] | Potency [4] | Potency [6] | Potency [9] | Potency [5]

C=C/C=C/C=C/CCCCC
inactive: activity, negative = cytotoxicity [3] -9.56% [at 19 µM] | activity change, negative = inhibition [8] -0.464% [at 19 µM] | viability change, negative = cytotoxic [4] 1.06% [at 15.8 µM] | activation [6] 2.42% [at 15.8 µM] | activation [9] -4.02% [at 15.8 µM] | activity change, negative = cytotoxicity [5] -9.45% [at 15.8 µM]

CCCC(O)C(O)CO (centres undefined)
inactive: Potency [3] | Potency [8] | Potency [4] | Potency [6] | Potency [9] | Potency [5]

Clc1nc2ccccc2s1
inactive: Potency [3] | Potency [8] | Potency [4] | Potency [6] | Potency [9] | Potency [5]

CO[Si](CCC1CCC2OC2C1)(OC)OC (centres undefined)
inactive: Potency [3] | Potency [8] | Potency [4] | Potency [6] | Potency [9] | Potency [5]

O=S(O)O
inactive: activity, negative = cytotoxicity [3] 14% [at 19 µM] | activity change, negative = inhibition [8] 7.25% [at 19 µM] | viability change, negative = cytotoxic [4] 5.55% [at 15.8 µM] | activation [6] 2.22% [at 15.8 µM] | activation [9] -2.24% [at 15.8 µM] | activity change, negative = cytotoxicity [5] -0.924% [at 15.8 µM]

OCCN1CN(CCO)CN(CCO)C1
inactive: Potency [3] | Potency [8] | Potency [4] | Potency [6] | Potency [9] | Potency [5]

CCOCN(C(=O)CS(=O)(=O)O)c1c(C)cccc1CC
inactive: Potency [3] | Potency [8] | Potency [4] | Potency [6] | Potency [9] | Potency [5]

Cc1cncc(C)c1
inactive: Potency [3] | Potency [8] | Potency [4] | Potency [6] | Potency [9] | Potency [5]

CCC(C)c1ccccc1 (centres undefined)
inactive: Potency [3] | Potency [8] | Potency [4] | Potency [6] | Potency [9] | Potency [5]

CC(=O)C=O
inactive: Potency [3] | Potency [8] | Potency [4] | Potency [6] | Potency [9] | Potency [5]

CC(C)CCOCCC(C)C
inactive: Potency [3] | Potency [8] | Potency [4] | Potency [6] | Potency [9] | Potency [5]

Cc1cccc(C)n1
inactive: Potency [3] | Potency [8] | Potency [4] | Potency [6] | Potency [9] | Potency [5]

C/C=C/CO
inactive: Potency [3] | Potency [8] | Potency [4] | Potency [6] | Potency [9] | Potency [5]

CC(C)(C)c1n[nH]c(=O)n(N)c1=O
inactive: Potency [3] | Potency [8] | Potency [4] | Potency [6] | Potency [9] | Potency [5]

CC1(C)COCN1
inactive: Potency [3] | Potency [8] | Potency [4] | Potency [6] | Potency [9] | Potency [5]

Oc1cc2ccccc2cc1O
inactive: Potency [3] | Potency [8] | Potency [4] | Potency [6] | Potency [9] | Potency [5]

c1cc[nH]c1
inactive: Potency [3] | Potency [8] | Potency [4] | Potency [6] | Potency [9] | Potency [5]

CCCCOCC
inactive: Potency [3] | Potency [8] | Potency [4] | Potency [6] | Potency [9] | Potency [5]

CC(C)=CC1CC(C)CCO1 (centres undefined)
inactive: Potency [3] | Potency [8] | Potency [4] | Potency [6] | Potency [9] | Potency [5]

CC(C)=CCCC(C)O (centres undefined)
inactive: Potency [3] | Potency [8] | Potency [4] | Potency [6] | Potency [9] | Potency [5]

CCOC(/C=C(\C)CCC=C(C)C)OCC
inactive: Potency [3] | Potency [8] | Potency [4] | Potency [6] | Potency [9] | Potency [5]
